Experimental data: the supplement of paper PMC11417369
The full ranking holds about 25,000 sequences; the median of “ln(normalized median fluorescence intensity)” is about 9.3, and the highest 2% start at about 10. The sample holds the highest values, similar sequences and a random draw of the others, so the mix is not that of the screen.

These sequences were tested on PF3D7_0420300 AP2 domain 1 (GST-tagged) (assay: gcPBM binding intensity (ln(normalized median fluorescence intensity)); higher = stronger DNA binding).
Summary of the method: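 Binding intensity is defined as the maximum Masliner-normalised natural-log median intensity across replicate spots for either probe orientation. It was measured on an Agilent 4 × 180k array of primer-extended double-stranded 36-bp intergenic genomic probes and negative controls, to which GST-tagged P. falciparum DNA-binding domains made in E. coli were applied for 1 h in 1× PBS with 1% milk, 0.2 mg/ml BSA, 0.5% salmon testes DNA and 0.03% Triton X-100. Detection was by Alexa488 anti-GST antibody and scanning at 488 nm.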

Sequence	gcPBM binding intensity (ln)
AAAAAAAAAAAAAAGGTGCAAATAAATTAACCTTAT	9.16
AGCTCTTGTCATTTTGCACACACACCCGTATAGGTT [CACACA_site3056]	10
GGATATAACAAACACACACACACATATATATATATT [CACACA_site4141]	10.2
CGCACCCACAGACACACACACACATATATATATATA [CACACA_site2202]	10.2
TATATATATATACATACATGCATATATATATATATA [TGCATGCA_site513]	9
ATAAAATACATATAAACACACATATAAACCGACATA [CACACA_site2477]	10
TACCTATACCTATACACACACACACGGAAATAAATA [CACACA_site6750]	10.3
TTTTATATATATTATACACACAAGGAAAAAAAAAAA [CACACA_site3677]	9.53
TTGTACTACAATCCTTTATTTATTTAAACCTGTATG [CACACA_negctrl_site428]	9.14
ATAAAAAGGAGACACACACACACACGCATATTTATA [CACACA_site6551]	10.3
GTAATACCCAAACACACACACATACCCATATATATA [CACACA_site5510]	10
ATAATATCATCAAACGCACACATACATAAATATATT [CACACA_site5230]	9.55
ATTTCACAGAGACACACACACAATATATTTCCTTTT [CACACA_site7773]	9.94
TATATATATATATGTACACACACACCGATAAATAAA [CACACA_site8041]	9.99
TACACTTTTTATGAAGTGCATGTATAGCTCTTAAAA [GTGCAC_site9595]	8.78
ATTATATTATATTATACATGCATAATATTATATAAA [TGCATGCA_site647]	9.17
TACATATATAAAAAAACACACACATATATATATATA [CACACA_site8315]	9.54
TAAATTTATAGACACACACACATATAAATAAATATA [CACACA_site6530]	10
TATTTATGTATATGCTGTACGCATTTGTGAAACATA [XGTACX_site4688]	9.06
AAAATACATAGACACACACACACACGGATATAAATA [CACACA_site7643]	10.2
CATATATTATTATATGCACACATGAAAATATACAAA [CACACA_site2795]	9.49
CACAGTGATATAAAAACACACATGAATTATAATTTC [CACACA_site1667]	9.43
AAAAAAAAAAAACACACACACACACCGATACATACA [CACACA_site8849]	10.3

Sequence	gcPBM binding intensity (ln)
TATATATAGAAACACACACACACACCCAAGCGTAGC [CACACA_site63]	10.2
TATATAAATAAACACACACACACCTTATAATTATTA [CACACA_site9345]	9.93
TGTTTATATAATATTCTACACACCAACAACAAACAT [CACACA_site8087]	9.74
AAATAAAACAAACACACACACACATACACAAAAAAA [CACACA_site3849]	10.2
AACAGACATACATACACACATACATACAGACATACA [CACACA_site1942]	9.9
CATATACGCAAACACACACACATATATATATATATA [CACACA_site501]	10
ATATATCTGTATGGCACACACGGATAAATATATATA [CACACA_site4668]	9.52
TGAAAAGATAAAAAAAGTACACACACACATATATAT [XGTACX_site6504]	10.2
TATATATATACCAACACACATACATATATATATATA [CACACA_site1795]	9.46
TACATTTAAAAAAAAACACACATATATATATATATA [CACACA_site2535]	8.99
TTTATTTTCCAAAGGGTGCACATAGTTGAAACGATA	9.2
TACTTACCAAAATACACACACACACTAGATATATAA [CACACA_site5096]	10.3
AAAAAAAATACATACACACACACACGCACATATATA [CACACA_site7645]	10.4
AAATGAATAAATAGGTCACACACAAATATATATAAA [CACACA_site8764]	9.91
TCTTTTTTTACTTTCTTTTTTTTTTTTTTTTTTTTT [XGTACX_negctrl_site610]	9.11
TTTAATCATATGTTATATAATAAGCCCCCCCCCCAA [CACACA_negctrl_site486]	10.4
TTTTTTTCACAAAATACACACAATATATTTTATATC [CACACA_site1138]	9.25
TTTTTTTTAATATTTTACATTGTCTGTTAACAAATA [CACACA_negctrl_site599]	9.14
TATTAAACTGGACACACACACACACCCATATATAAA [CACACA_site4579]	10.2
ATTATAATTACTCTAGTGCATTATAAATATGAATAA	8.93
TATAGATACCTATACACACACACACGGACATATATA [CACACA_site7585]	10.2
TTTTGTCTTATATGTTGTACAACGTAAACAAAAAAA [XGTACX_site4412]	8.84
AAAAAAAAAAATATCACACACACATAAATATAAACC [CACACA_site2278]	10.2

Sequence	gcPBM binding intensity (ln)
TGTTTAACATTTATATGTACATATATTCACATATTA [XGTACX_site342]	9.29
CAGTTGGAAGGAAAGTGTACATAAAAAAAAATATAA [XGTACX_site8784]	9.09
CAAGCACCCAGACACACACACACACCCACACCCACA [CACACA_site369]	10.2
CTCAATATTATTACTACACACAAATTAAAATTTTCC [CACACA_site4203]	9.45
TAAAAAGGAAGACACACACACACATATATAAATATA [CACACA_site7657]	10.2
ACACGCACATATATATAAATATATATATATATAAAT [CACACA_negctrl_site1781]	9.21
CACCCATAAATATACACACGCACAACACAAAATAAA [CACACA_site2903]	9.73
AGGATACACGGACACACACACATATATATATATATA [CACACA_site4654]	9.9
GAAAAAAAAAAAAAAAAAAAAAGGAAAAAAGTGAAA [CACACA_negctrl_site996]	9.21
TTAAAATATACATAAACACACACAAAACGTTTAAGA [CACACA_site8267]	9.9
TTTAAATACAGACATACACACATACACGCACATATA [CACACA_site6400]	9.85
TATATATATATATAAACACACATAAATATAAATATA [CACACA_site1121]	9.6
ATAACTTGTATATATACACACACACCCTTTCTTTTT [CACACA_site8600]	10.1
TATATATAAATAAACACACACAAATATAATAAAAAA [CACACA_site3526]	10.1
TTTCTTATTTTTTTCACACACTAAACATTTCAAATG [CACACA_site5259]	9.35
TTTATAACATTTAAGAGTACAAAAAAATAAATAAAT [XGTACX_site1264]	9.37
TTTTATGATAATTTTGCACACACTTAGGAAAAATTA [CACACA_site1556]	9.31
AAAATTTTTAGTTATACACACAACATAGAAAATATT [CACACA_site328]	9.47
TATAAAAATAAAAAAAGTACACATAAAAATATATAT [XGTACX_site5189]	9.62
AAGAGAAATGGGCACACACACACATATTATAGATAT [CACACA_site6828]	10.2
ACTTATATAAAACATTAACACACAAAGAAAAAAAAT [CACACA_site8529]	9.96
GAATATTAAACAAACACACACACATATATATATATA [CACACA_site3382]	9.78
CTATAATAATAAAGTGAACACACACCGATAATATAT [CACACA_site9377]	9.78

Sequence	gcPBM binding intensity (ln)
CTAGCAAATACATACACACACACACCCATACATATA [CACACA_site3496]	10.3
TTTAATTTTTATATAACACACATATTGTAATTATGT [CACACA_site4566]	9.38
ATTTTTTTATAAAATTTTTTATATATTAAATATTAT [CACACA_negctrl_site135]	9.04
TACAAACAGACATATACACACAAAAAAAAAATAAAA [CACACA_site2562]	9.91
CACAAATATACAAATACACACAAATATACACATATA [CACACA_site7176]	9.77
TAAAAAAAATAGCATACACACATATATACCTATATA [CACACA_site4535]	9.72
TAAATTTTAATATGCACACAAAATGTTATATTAAAA [CACACA_site4366]	9.11
AACAAAAAAACAAACACACACACACCCATATATATA [CACACA_site3652]	9.98
TTTAAAAGATAAAACACACATACTAATAAAAAACAA [CACACA_site2556]	9.71
TATATTTAGTAAAAAGGTACCATTCTTATTTATATT [CACACA_negctrl_site1165]	9.13
ATAATATAGAAACACACACACATATATATATACATT [CACACA_site555]	10.2
TATTAATACGGACACACACACACACTAGATAAAATA [CACACA_site4295]	10.2
CTAAACAAAAAATAATGTACACATACATAAAAAATA [XGTACX_site1808]	9.35
ATTATGCACGGACACACACACACACCCCTAAAAAAT [CACACA_site5426]	10.2
TATAAATAAATTTATACACACACACCCATATATATA [CACACA_site8183]	10
TATACACCCAGACACACACACACACCCAAAAAAAAA [CACACA_site497]	10
GATTAAAATCAAAGGTGTACGCACAAATAAGTCCCA [XGTACX_site4360]	9.3
AAAAAAAAAAAAAAAACACACATTTAGCAATCTACA [CACACA_site3706]	9.32
TTAATTAGAAATCATACACACATATAAATAAATATA [CACACA_site6225]	9.6
ATATTAAAAATATATACACACATATATATAAATATA [CACACA_site2257]	9.37
